TAR Tat displ – TAR RNA-Tat peptide displacers, HIV-1, primary screen, biochemical, FRET, FAM/TAMRA-labeled Tat; AID 1259389, 2018; z-score (no concentration beside the values); 0.6% of 100,000 active; HIV-1 TAR RNA, Tat peptide displacement FRET; stronger effect = higher value; active = z-score of 3 or more in at least 2 runs
CDC25B CDK2 inh – primary biochemical HTRF screen for blockers of M-phase inducer phosphatase 2 binding to CDK2/cyclin A. P30305+P24941. HTRF CDC25B-CDK2/CyclinA binding, anti-His/anti-Flag; stronger effect = higher value. z-score (concentration not given with the values). 0.72% of 94,000 active. AID 1259370, 2018; in the data active = z-score above about 3.2
* hit, by the source's call; nt = not tested or not shown; ! = a repeat was not active. Shown are actives, neighbours in structure and some others; about 0.9% of the full set was active somewhere.

SMILES	TAR Tat displ	CDC25B CDK2 inh
Cc1[nH]c2ccccc2c1C1N2CC3(C)CN1CC(C)(C2)C3 (configuration not stated)	nt	-0.68
CCOC(=O)CC1(NC(=O)N2Cc3ccccc3-n3cccc3C2C)CCCCC1 (configuration not stated)	0.05	nt
CCCCCn1c(N)c(C(=O)OC)c2nc3ccccc3nc21	0.97	1.8
C[C@@H]1NCCc2cc(O)c(O)cc21	19*	nt
CCCCSP(=S)(OCC)N(CC)CC (configuration not stated)	nt	-1.1
c1ccc2cc(CNCCc3c[nH]c4ccccc34)ccc2c1	nt	-1.4
c1ccc(CNCCc2c[nH]c3ccccc23)cc1	-0.73	1.3
N#CC1=C(N)Oc2c(c(=O)oc3ccccc23)C1c1cccc(Br)c1 (configuration not stated)	nt	-2
c1coc(CNCCc2c[nH]c3ccccc23)c1	-0.14	14*
CN1CC=C(c2noc(CCC(=O)N3CCN(c4ccc(F)cc4)CC3)n2)CC1	-0.4	-0.92
Cc1c(C(=O)O)ncn1Cc1ccc(Cl)cc1	nt	-1.5
CN(C)c1ccc(C2c3cccn3-c3ccccc3CN2C(=O)NCc2ccco2)cc1 (configuration not stated)	1.6	nt
CSc1ccc(CN2CCN(Cc3cccc(Cl)c3)CC2)cc1	-3.2	1.4
Fc1ccccc1CNCCc1c[nH]c2ccccc12	0.3	2.3
NC(Cc1cc(O)c(O)cc1O)C(=O)O (configuration not stated)	nt	20*
CCC1(C(=O)c2ccc(Cl)cc2)C2c3cc(Br)ccc3OC(=O)C21C(=O)OC (configuration not stated)	0.26	1.8
COc1cc2c(cc1O)C[C@H]1c3c(cc(O)c(OC)c3-2)CCN1C	13*	nt
NCCc1cc(O)c(O)cc1O	29*	nt
CC(C)NC(=O)N1Cc2ccccc2-n2cccc2C1c1cccc(Cl)c1 (configuration not stated)	-0.41	nt
O=C1C2CCCN2C(c2ccccc2F)N1c1ccccn1 (configuration not stated)	nt	-0.41
CN(C)[C@@H]1C(=O)C(C(N)=O)=C(O)[C@@]2(O)C(=O)C3=C(O)c4c(O)ccc(Cl)c4[C@@](C)(O)[C@H]3C[C@@H]12	12*	nt
Cc1cccc(CNCCc2c[nH]c3ccccc23)c1	0.75	16*
CC(N)[C@H](O)c1ccc(O)c(O)c1 (some centres not stated)	nt	-3.3
Fc1cccc(CNCCc2c[nH]c3ccccc23)c1	0.87	8*
Cc1cc2c(C(C)C)c(O)c(O)c(C=O)c2c(O)c1-c1c(C)cc2c(C(C)C)c(O)c(O)c(C=O)c2c1O	26*!	-0.45
SMILES	TAR Tat displ	CDC25B CDK2 inh
Cc1c(N=Nc2no[n+]([O-])c2C)no[n+]1[O-]	nt	-1.9
COc1ccc(CC2NCCc3cc(OC)c(OC)cc32)cc1OC (configuration not stated)	37*	-0.3
COc1ccc2c(c1)[C@]13CCCC[C@H]1[C@H](C2)N(C)CC3	1.8	nt
Fc1ccc(CNCCc2c[nH]c3ccccc23)cc1F	-0.12	16*
COc1cc2c3c(c1O)-c1c(cccc1OC)CC3N(C)CC2 (configuration not stated)	-11	-0.03
CN(C)c1ccc(S(=O)(=O)F)cc1	nt	-1.3
COc1cc2c(cc1OC)-c1c(OC)c(OC)cc3c1C(C2)N(C)CC3 (configuration not stated)	6.3*	-6.7
CN1CCc2nc(SCc3cccnc3)c(C#N)cc2C1	-2.5	19*
Cc1o[nH]c(=O)c1CC(N)C(=O)O (configuration not stated)	nt	-1.1
COC(=O)c1sc2nc3c(cc2c1N)CN(C)CC3	-0.26	0.56
CCCCOc1ccc(C2SCC(=O)Nc3n[nH]c(C)c32)cc1OC (configuration not stated)	1.2	-1.3
COc1ccc(-n2nc(C)c3c2NC(=O)CSC3c2cccs2)cc1 (configuration not stated)	-0.98	-1.8
CCOC(=O)C12C(=O)Oc3ccc(Br)cc3C1C2(CC)C(=O)c1ccccc1 (configuration not stated)	0.21	15*
NC(N)=N/N=C/c1ccc(/C=N/N=C(N)N)cc1	nt	7.6*
c1ccc2c(c1)[nH]c1cnccc12	3.3	nt
CCC(C)n1[nH]c(=O)c2c1NC(=O)CSC2c1ccccc1 (configuration not stated)	0.59	-0.28
COc1cc2c(cc1O)C(C)NCC2 (configuration not stated)	0.43	nt
Cc1cc(Br)ccc1-n1c(=S)[nH]c2ccccc2c1=O	nt	-3.1
Cc1nn(-c2ccc(F)cc2)c2c1C(c1ccc(N(C)C)cc1)SCC(=O)N2 (configuration not stated)	-0.77	-2.5
CC12CN3CC(C)(CN(C1)C3c1c[nH]c3ccccc13)C2O (configuration not stated)	nt	-0.48
Cc1nccc2c1[nH]c1ccccc12	19*	-1.2
CC1=C(C(=O)OC(C)C)C2(C(=O)Nc3ccc(Br)cc32)C(C#N)=C(N)O1 (configuration not stated)	nt	0.78
COc1ccc(CCNC2(C#N)CCCCC2)cc1OC	nt	-0.88

Screening data from PubChem BioAssay.
